Source: PubChem BioAssay AID492998 (Southern Research Specialized Biocontainment Screening …, 2010)
In all, about 2,300 compounds went through this assay and about 550 (24%) were called active. Only a sample is shown. Results with a measured potency or affinity are listed apart. Values without a mark were called inactive. The rule behind the calls is not given here.

Experiment: Vero E6 cell cytotoxicity, dose response, cytotoxicity control for non-replicating M. tuberculosis project, secondary assay (AID 492998);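 note: 100% = vehicle-treated cells and 0% = background wells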
Details: series mostly up to 20 µM; viability: at the top concentration

Structure (SMILES) | viability [%]
Cc1ccc(C(=O)O/N=C(\N)c2cccc([N+](=O)[O-])c2)cc1 | 88.5
O=C(OCCCOC(=O)c1ccc([N+](=O)[O-])o1)c1ccc([N+](=O)[O-])o1 | 99.5
CCOC(=O)C1CCN(CCCSc2ccc(Cl)cc2)CC1 | 98.9
Cc1ccc(NC(=O)C2=C(c3ccccc3)S(=O)(=O)CCS2(=O)=O)cc1 | 94.5
C/C(=N\NC(=O)COc1ccc(C)cc1Br)c1cc([N+](=O)[O-])cs1 | 84.7
C/C(=N\NC(=O)c1cc([N+](=O)[O-])cc([N+](=O)[O-])c1)c1ccco1 | 97
O=C(CCN1CCC(c2ccccc2)C1)c1ccccc1 (centres undefined) | 97.1
COC(=O)COc1ccc2c(-c3cccc([N+](=O)[O-])c3)cc(=O)oc2c1 | 99.4
CCOC(=O)c1c(NC(=O)COC(=O)c2ccccn2)sc2c1CCC2 | 97.1
COc1ccc(-c2nnn(CC(=O)OC3CCCCC3)n2)cc1OC | 92.8
COc1ccc2c(c1)sc(=N)n2C | 83.1
CCOC(=O)C(C)Oc1cc(Cl)c(C=O)cc1OC (centres undefined) | 101
CC1=NN(c2ccccc2)C(=O)C1C(=O)c1ccccc1 (centres undefined) | 107
O=C(OCc1nc2ccccc2s1)c1ccc(Br)o1 | 98
COc1ccc(N=Cc2nc(-c3ccccc3)oc2OC(C)=O)cc1 | 99.7
Cc1ccc(NC(=O)COC(=O)C(NS(=O)(=O)c2ccc(Cl)cc2)C(C)O)cc1C (centres undefined) | 98.9
Cc1ccc(C)c(-c2nnc(NC(=O)COc3ccccc3)o2)c1 | 71.6
C/C(CC(=O)Nc1ccc(C)c(Cl)c1)=N\NC(=O)c1ccco1 | 84.7
Cc1ccc(-c2nnc(Cc3ccc([N+](=O)[O-])cc3)o2)cc1 | 104
O=C(Nc1nnc(-c2ccccc2Cl)o1)c1ccco1 | 109
O=C(Nc1nnc(-c2ccc(Br)cc2)o1)C1=COCCO1 | 92.6
O=C(Nc1nnc(-c2cc(Cl)ccc2Cl)o1)C1=COCCO1 | 95.4
O=C(Nc1nnc(-c2ccc(Br)cc2)o1)c1ccco1 | 79.3
CCc1nnc(NC(=O)CN2CCN(c3ccccc3F)CC2)s1 | 111

Structure (SMILES) | viability [%]
CC(C)[C@H]1CN=C2N(C[C@H](C)NC(=O)CCC3CCCCC3)[C@H](Cc3ccc(O)cc3)CN21 | 93.5
COc1ccc(C2=Nc3ccccc3OC2)cc1 | 96.1
O=C(OCC#CCSc1nnc(-c2ccccc2)o1)c1ccco1 | 97.8
Cc1ccnc(NC(=O)COc2ccc3c(c2)CCC3)c1 | 104
COCCCNC(=O)COC(=O)c1ccc(-c2nc3ccccc3s2)s1 | 95
COc1ccc(C(C)=O)cc1COC(=O)c1ccc2ccccc2n1 | 106
CC1Cc2ccccc2N1C(=O)COC(=O)c1ccc(Cl)nc1 (centres undefined) | 102
Cn1c(=O)c2c(=O)cc(NNC(=O)CC#N)[nH]c2n(C)c1=O | 110
COC(=O)COc1ccc(S(=O)(=O)NCc2ccc3c(c2)OCO3)cc1 | 106
COc1ccc(NCC(=O)N2CCCC2)cc1Cl | 119
CC1CCc2c(sc3nc(CSc4ncn[nH]4)[nH]c(=O)c23)C1 (centres undefined) | 89.9
CCOC(=O)COc1ccc2c(=O)c(-c3ccccc3)coc2c1 | 103
C=CCN1C(=O)C2(NNc3ccccc3O2)c2ccccc21 (centres undefined) | 82
Cc1ccc2c(c1)C(=O)C(=O)N2CCCOc1ccccc1 | 96.2
O=C(c1ccccc1)n1c(=O)c(F)cn(COCCBr)c1=O | 108
Cc1cc(C)cc(NC(=O)CCc2ccc(C)o2)c1 | 97
CCc1ccc(N=CC2=C(O)CC(c3ccco3)CC2=O)cc1 (centres undefined) | 95.6
C/C(=N/NC(=O)c1ccco1)c1ccc(Br)s1 | 90.8
Cc1ccc(/C=C2\SC(=S)N(C3CCS(=O)(=O)C3)C2=O)o1 (centres undefined) | 89.5
COC(=O)c1ccc(CO/N=C/c2ccc(OC)cc2)o1 | 99.9
CCOC(=O)COc1ccc(C(=O)NC2CCCCC2)cc1 | 103
O=C(Oc1cccc([N+](=O)[O-])c1)c1ccc2c(=O)n3c(nc2c1)CCC3 | 96.2
O=c1c2cc(Cl)ccc2nc(-c2ccccc2Cl)n1O | 103
N/C(=N\OC(=O)c1cccc(Br)c1)c1ccc([N+](=O)[O-])cc1 | 98.3

Structure (SMILES) | viability [%]
Cc1nc2ccc(Cl)cc2nc(C)/c1=N\O | 88.4
O=c1c2c([N+](=O)[O-])cc([N+](=O)[O-])cc2sn1-c1ccc(Br)cc1 | 77
O=[N+]([O-])c1ccc2nc(SCc3cn4cc(Cl)ccc4n3)[nH]c2c1 | 91.4
CCOC(=O)c1cn(Cc2cccc(Cl)c2)nn1 | 97.6
O=C(O)c1ccccc1C(=O)NNc1ccc(Cl)cc1 | 104
CCCCCC1CC(CC(=O)NC(=S)Nc2ccc([N+](=O)[O-])cc2)C(=O)O1 (centres undefined) | 104
Cc1c(Cl)cccc1NC(=O)C1COc2ccccc2O1 (centres undefined) | 99.6
CCOC(=O)NC(=O)COC(=O)CCCSc1nc2ccccc2s1 | 104
Cn1ccsc1=NC(=O)c1ccccc1F | 97.6
CCc1ccc(C(=O)NC2CCCCC2)s1 | 98.3
Cc1ccc(Sc2ccc(C=C3C(=O)N(C)C(=O)N(C)C3=O)o2)cc1 | 93
Cc1cc(C(=O)NNc2cc(Cl)ccc2Cl)no1 | 94.2
CC(C)(C)OC(=O)NCCC(=O)Oc1ccc2ccc(=O)oc2c1 | 93.9
COC(=O)[C@@H](NC(=O)c1cc(COc2cncc(Cl)c2)on1)c1ccccc1 | 103
Cc1ccc(NC(=O)CN(C)CC(=O)Nc2ccc(F)c(Cl)c2)cc1 | 101
CCOC(=O)COc1cc([N+](=O)[O-])cc2cccnc12 | 104
NCCNc1ccc([N+](=O)[O-])c2cccnc12 | 96.2
O=C1c2cccc3cc([N+](=O)[O-])cc(c23)C(=O)N1c1ccccc1O | 91.5
O=[N+]([O-])c1cnc(Nc2ccc(Cl)cn2)c([N+](=O)[O-])c1 | 82.3
Fc1ccc(N2CCN(Cc3nnc(-c4ccccc4)o3)CC2)cc1 | 119
Cc1occc1-c1nnc(-c2cc([N+](=O)[O-])cc([N+](=O)[O-])c2)o1 | 90.4
S=C(Nc1ccc2c(c1)OCO2)Nc1ccc2c(c1)OCO2 | 83.2
CCOC(=O)c1cc(-c2csc(COc3ccccc3)n2)on1 | 102
CC(=O)N1CCC(=NNC(=O)c2cccs2)CC1 | 99.7

Structure (SMILES) | viability [%]
NC1CCN(c2c(F)cc3c(=O)c(C(=O)O)cn(C4CC4)c3c2Cl)C1 (centres undefined) | 102
Cc1ccc2cc3c(nc2c1)OCC3 | 99.3
O=C(Nc1nccs1)c1cc2cc(Cl)ccc2oc1=O | 109
O=C(NNc1ccc([N+](=O)[O-])cc1)C1CC2CCCC(C1)C2=O (centres undefined) | 101
COCC(=O)Nc1ccccc1NC(C)=O | 94.4
CCOc1cc(/C=N/NC(=O)c2ccccn2)ccc1OC(=O)c1cccs1 | 111
COC(=O)c1ccc(COC(=O)c2ccccn2)cc1 | 102
O=C(OCc1ccc(Cl)c(Cl)c1)c1ccccn1 | 115
CCOc1ccc(OCc2ccc(C(=O)OCc3ccccn3)o2)cc1 | 103
Cc1ccccc1NC(=O)C1COc2ccccc2O1 (centres undefined) | 91.7
O=C(OCc1ccccn1)c1ccc(COc2ccccc2Cl)o1 | 80.2
Nc1ccc2cc(Br)ccc2c1 | 81.7
N#CC(C(=O)NCc1ccco1)c1nc2ccccc2nc1N1CCOCC1 (centres undefined) | 89.9
Cc1c([N+](=O)[O-])cnc(Sc2ccccc2)c1[N+](=O)[O-] | 77.3
Nc1ncnc(Oc2cccc3cccnc23)c1[N+](=O)[O-] | 88.1
O=C(NNC(=O)c1ccccc1F)c1ccc(-c2ccc(Cl)cc2)o1 | 100
Cn1cccc1/C=N/NC(=O)c1ccco1 | 98
C=CCNc1nc(C(=O)OCC(=O)c2cccc(Br)c2)cs1 | 101
O=C(CCNc1ccc(Cl)c(C(F)(F)F)c1)c1ccco1 | 76.2
COc1ccc(C(=O)CCNc2ccc(F)cc2)cc1 | 103
Cc1ccc(C(=O)CCNc2ccc(Br)cc2)o1 | 86.6
O=C(CCNc1cccc(Cl)c1)c1cccs1 | 84.5
O=C(COC(=O)c1ccc(O)cc1O)c1ccc2c(c1)OCO2 | 110
O=C(CCN1CCC(c2cccs2)=N1)c1cccs1 | 117

Structure (SMILES) | viability [%]
C/C(=N\Nc1ccc(Cl)cc1)c1c(O)cc(C)oc1=O | 102
CSc1ccc(N=Nc2c(C)[nH]n(C)c2=O)cc1 | 97
Cc1ccc(N=Nc2c(C)[nH]n(C(N)=S)c2=O)cc1 | 85.3
Cn1nnnc1N=N/C(=N/Nc1ccccc1)c1ccccc1 | 80.9
CC(NC(=O)c1cc2ccccc2oc1=O)c1ccccc1 (centres undefined) | 98.7
CCCCOC(=O)c1ccc(NC(=O)C2CCCO2)cc1 (centres undefined) | 85.9
Cc1cccc(OCC(=O)NNC(=O)c2cc3ccccc3oc2=O)c1 | 104
O=C(COc1ccc2ccccc2c1)N/N=C/c1ccccn1 | 103
O=C(COC(=O)CCC(=O)c1ccc(F)cc1)Nc1ccccc1 | 101
CC(=O)OCCNc1cc(SCc2ccco2)c2nonc2c1[N+](=O)[O-] | 98.7
CC(=O)OCCN(C)c1cc(SC(C)C)c2nonc2c1[N+](=O)[O-] | 101
C/C(Cn1nnc([N+](=O)[O-])n1)=N\NC(=O)c1ccncc1 | 93.6
Cc1nc(-c2ccc(C(F)(F)F)cc2)sc1C(=O)NN | 100
Cc1cc(Cl)ccc1NNC(=O)c1cccs1 | 110
COC(=O)COc1ccc2c(=O)c(-c3ccccc3OC)coc2c1 | 103
Cc1ccnc(NC(=O)c2cc3ccccc3o2)c1 | 79.7
Cc1n[nH]c(C)c1CCOc1ccc(C(C)C)cc1 | 84
COc1cc(OC)cc(-c2nc3ccccc3c(=O)o2)c1 | 100
CCCOC(=O)c1ccc(NC(=O)C2C3C=CC(O3)C2C(=O)O)cc1 (centres undefined) | 104
CCCCCCNC(=O)c1ccc(Br)o1 | 91.2
CC(=O)CCC1CC(c2ccc(Cl)cc2)=NO1 (centres undefined) | 110
C=CC[n+]1ccn(-c2nc3ccccc3nc2[N-]S(=O)(=O)c2cccs2)c1 | 91.2
Cc1cc(C)c2sc(NC(=O)C3=COCCO3)nc2c1 | 95.5
